Assay results published in PMC6792352, “Limited Chemical Structural Diversity Found to Modulate Thyroid Hormone Receptor in the Tox21 Chemical Library” (Environmental Health Perspectives, 2019).

Test system: thyroid hormone receptor (endogenous TRα and TRβ)
Parameters: species or system GH3-TRE-Luc (rat pituitary); GH3-TRE-Luc luciferase reporter, antagonist mode against 1 nM T3, loss of signal, qHTS
Conditions: read-out: Average AC50 (uM) GH3-TRE-Antag, antagonist mode, 1 nM T3, no GH3 cytotoxicity hit

Structure (SMILES)	AC50 [µM]
Cc1cccc(C)c1Nc1ncccc1C(=O)O [Metanixin]	28.2
C#C[C@]1(O)CC[C@H]2[C@@H]3CCC4=CC(=O)CCC4=C3C=C[C@@]21CC [Gestrinone]	24.3
O=c1[nH]c(Cl)c(Cl)cc1Cl [3,5,6-Trichloro-2-pyridinol]	76.8
O=C1c2ccccc2C(=O)C1(O)O [Ninhydrin]	80
CCC(C)(C)c1ccc(O)cc1 [4-(2-Methylbutan-2-yl)phenol]	> 50
